Records with an inconclusive call do not appear. Activity calls are given as the source filed them. Unless noted, the call rests on the fitted dose curve; in most records, active means well fitted inhibition curve with a large enough effect; inconclusive means small, poorly fitted or top-dose-only effect; inactive means flat fitted curve, though single readings scatter.
Biological target: Peptidyl-prolyl cis-trans isomerase NIMA-interacting 1 (Homo sapiens) (UniProt Q13526)
Assay: qHTS Validation Assay to Find Inhibitors of Pin1 (AID 504536; active means well fitted inhibition curve with a large enough effect in the polarisation, with a control signal flat, not every such curve was filed as active; the % refers to the polarisation)
Conditions: Pin1 fluorescence polarization peptide binding assay; series mostly up to 57.5 µM
Outline: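 Fluorescence polarization competition: compounds (titration) displace HiFluor-488-labeled Pin1-1b peptide from Pin1 (0.3 uM final) in pH 7.5 HEPES buffer with DTT, 10 min at room temperature; %Activity normalized to no-enzyme wells, curves fitted.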

Sequence of Peptidyl-prolyl cis-trans isomerase NIMA-interacting 1 (Homo sapiens) (Q13526 whole entry, looked up): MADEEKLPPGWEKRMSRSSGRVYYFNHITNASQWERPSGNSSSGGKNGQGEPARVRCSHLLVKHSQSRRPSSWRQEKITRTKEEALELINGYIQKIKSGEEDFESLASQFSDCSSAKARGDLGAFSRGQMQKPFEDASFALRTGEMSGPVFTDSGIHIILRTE

**Q.** Which outcome does the source give for `C[C@]12CC[C@@H]3c4ccc(O)cc4C[C@@H](CCCCCCCCCS(=O)CCCC(F)(F)C(F)(F)F)[C@H]3[C@@H]1CC[C@@H]2O` (stereo not given in full) here?
**A.** inactive

**Q.** For `Cc1nc2ccccn2c(=O)c1CCN1CCC(C(=O)c2ccc(F)cc2)CC1`, which outcome is on record?
**A.** inactive

**Q.** For `Cc1cccc(C)c1NC(=O)C(C)N` (stereo not given), which outcome is on record?
**A.** inactive

**Q.** With `CC(C)[N+](C)(CCOC(=O)C1c2ccccc2Oc2ccccc21)C(C)C` as the molecule, how does the outcome read?
**A.** inactive

**Q.** For `COc1ccc(CN(CCN(C)C)c2ccccn2)cc1`, which outcome is on record?
**A.** inactive

**Q.** With `CN1C[C@H](C(=O)N[C@]2(C)O[C@@]3(O)[C@@H]4CCCN4C(=O)[C@H](Cc4ccccc4)N3C2=O)C[C@@H]2c3cccc4[nH]cc(c34)C[C@H]21` as the molecule, how does the outcome read?
**A.** inactive

**Q.** With `CC(=O)[C@@]1(O)CC[C@H]2[C@@H]3CCC4=CC(=O)CC[C@]4(C)[C@H]3CC[C@@]21C` as the molecule, how does the outcome read?
**A.** inactive

**Q.** With `CNC1(C)C2CCC(C2)C1(C)C` (stereo not given) as the molecule, how does the outcome read?
**A.** inactive

**Q.** How did the outcome turn out when `CCOC(=O)C1=C(C)NC(C)=C(C(=O)OC)C1c1cccc(Cl)c1Cl` (stereo not given) was run?
**A.** inactive

**Q.** With `CCCCNc1c(C(=O)OCC)c(C)nc2c1cnn2CC` as the molecule, how does the outcome read?
**A.** inactive

**Q.** Which outcome does the source give for `CC1=C(C)C(=O)C(CCCCC#CCCCC#CCO)=C(C)C1=O` here?
**A.** inactive

**Q.** How did the outcome turn out when `CN1C(=O)CC[C@H]1c1cccnc1` was run?
**A.** inactive

**Q.** Which outcome does the source give for `Cc1nc2sccn2c(=O)c1CCN1CCC(=C(c2ccc(F)cc2)c2ccc(F)cc2)CC1` here?
**A.** inactive

**Q.** For `CN(C)CCCN1c2ccccc2Sc2ccc(C(F)(F)F)cc21`, which outcome is on record?
**A.** inactive

**Q.** `COc1cc(Cc2cnc(N)nc2N)cc(OC)c1OC` was tested. Which outcome did it give?
**A.** inactive

**Q.** `C[C@]12CCC(=O)C=C1CC[C@@H]1[C@@H]2C(=O)C[C@@]2(C)[C@H]1CC[C@]2(O)C(=O)CO` was tested. Which outcome did it give?
**A.** inactive

Biological target: Phosphoglycerate kinase, glycosomal (Trypanosoma brucei brucei) (UniProt P07378)
Sequence (P07378 whole entry, looked up): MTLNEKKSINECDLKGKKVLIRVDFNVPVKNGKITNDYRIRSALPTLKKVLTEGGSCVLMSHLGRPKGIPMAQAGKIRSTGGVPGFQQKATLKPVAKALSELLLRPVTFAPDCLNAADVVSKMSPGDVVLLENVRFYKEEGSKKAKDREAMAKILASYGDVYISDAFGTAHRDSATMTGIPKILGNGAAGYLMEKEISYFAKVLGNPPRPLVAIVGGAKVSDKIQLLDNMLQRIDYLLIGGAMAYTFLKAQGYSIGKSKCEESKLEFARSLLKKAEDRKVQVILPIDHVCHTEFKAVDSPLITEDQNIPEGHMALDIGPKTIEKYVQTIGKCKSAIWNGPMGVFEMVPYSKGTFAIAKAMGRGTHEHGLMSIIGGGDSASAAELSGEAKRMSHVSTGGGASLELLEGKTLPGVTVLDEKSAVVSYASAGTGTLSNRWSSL
Assay: qHTS Validation Assay to Find Inhibitors of Phosphoglycerate Kinase (AID 504547)
Conditions: enzymatic PGK inhibition, coupled luminescence read-out; series mostly up to 57.5 µM
Outline: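 Inhibition of the enzyme is judged by a Kinase-Glo Plus luminescent signal following a one-hour incubation at room temperature. Because 1,3-BPG is unstable, it is made in situ by GAPDH at 100nM final; no-PGK wells define the baseline.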

**Q.** `NC(=O)c1cn(Cc2c(F)cccc2F)nn1` was tested. Which outcome did it give?
**A.** inactive

**Q.** Which outcome does the source give for `CN1CCN(CC(=O)N2c3ccccc3C(=O)Nc3cccnc32)CC1` here?
**A.** inactive

**Q.** For `COc1ccc2c(c1OC)C(=O)O[C@@H]2[C@H]1c2c(cc3c(c2OC)OCO3)CCN1C`, which outcome is on record?
**A.** inactive

**Q.** How did the outcome turn out when `COc1ccc([C@@H]2Sc3ccccc3N(CCN(C)C)C(=O)[C@@H]2OC(C)=O)cc1` was run?
**A.** inactive

**Q.** How did the outcome turn out when `CC(C)COCC(CN(Cc1ccccc1)c1ccccc1)N1CCCC1` (stereo not given) was run?
**A.** inactive

**Q.** With `CN(C)C(=O)Oc1ccc[n+](C)c1` as the molecule, how does the outcome read?
**A.** inactive

**Q.** With `CCCC(C(=O)OCCN(CC)CC)(c1ccccc1)c1ccccc1` as the molecule, how does the outcome read?
**A.** inactive

**Q.** `COC(=O)C1=C(C)NC(C)=C(C(=O)OC(C)(C)CN(C)CCC(c2ccccc2)c2ccccc2)C1c1cccc([N+](=O)[O-])c1` (stereo not given) was tested. Which outcome did it give?
**A.** inactive

**Q.** How did the outcome turn out when `CCn1ccnc1CC1COc2ccccc2O1` (stereo not given) was run?
**A.** inactive

**Q.** Which outcome does the source give for `NC1=NCC2c3ccccc3Cc3ccccc3N12` (stereo not given) here?
**A.** inactive

**Q.** With `C[C@]12CC[C@@H]3c4ccc(O)cc4C[C@@H](CCCCCCCCCS(=O)CCCC(F)(F)C(F)(F)F)[C@H]3[C@@H]1CC[C@@H]2O` (stereo not given in full) as the molecule, how does the outcome read?
**A.** inactive

**Q.** `Cc1cccc(C)c1NC(=O)C(C)N` (stereo not given) was tested. Which outcome did it give?
**A.** inactive

**Q.** `C#CCN(C)CCCOc1ccc(Cl)cc1Cl` was tested. Which outcome did it give?
**A.** inactive

**Q.** Which outcome does the source give for `CC(C)[N+](C)(CCOC(=O)C1c2ccccc2Oc2ccccc21)C(C)C` here?
**A.** inactive

**Q.** How did the outcome turn out when `CC(=O)[C@@]1(O)CC[C@H]2[C@@H]3CCC4=CC(=O)CC[C@]4(C)[C@H]3CC[C@@]21C` was run?
**A.** inactive

**Q.** Which outcome does the source give for `CCOC(=O)C1=C(C)NC(C)=C(C(=O)OC)C1c1cccc(Cl)c1Cl` (stereo not given) here?
**A.** inactive

**Q.** Which outcome does the source give for `CCCCNc1c(C(=O)OCC)c(C)nc2c1cnn2CC` here?
**A.** inactive

**Q.** With `CC1=C(C)C(=O)C(CCCCC#CCCCC#CCO)=C(C)C1=O` as the molecule, how does the outcome read?
**A.** inactive

**Q.** How did the outcome turn out when `CN1C(=O)CC[C@H]1c1cccnc1` was run?
**A.** inactive

**Q.** Which outcome does the source give for `Cc1nc2sccn2c(=O)c1CCN1CCC(=C(c2ccc(F)cc2)c2ccc(F)cc2)CC1` here?
**A.** inactive

**Q.** How did the outcome turn out when `CN(C)CCCN1c2ccccc2Sc2ccc(C(F)(F)F)cc21` was run?
**A.** inactive

**Q.** How did the outcome turn out when `COc1cc(Cc2cnc(N)nc2N)cc(OC)c1OC` was run?
**A.** inactive

**Q.** Which outcome does the source give for `CN(C)[C@@H]1C(=O)C(C(N)=O)=C(O)[C@@]2(O)C(=O)C3=C(O)c4c(O)ccc(Cl)c4[C@@H](O)[C@H]3C[C@@H]12` here?
**A.** inactive

**Q.** For `C[C@]12CCC(=O)C=C1CC[C@@H]1[C@@H]2C(=O)C[C@@]2(C)[C@H]1CC[C@]2(O)C(=O)CO`, which outcome is on record?
**A.** inactive

— PubChem BioAssay (NCATS)
